Data on 13 molecules can be found in PubChem BioAssay AID686959 (The Scripps Research Institute Molecular Screening Center, 2013).

Activity calls are given as the source filed them. No cut-off is given here; in the data, nearly all actives have IC50 up to about 8.1 µM.

The test can be described thus: binders of r(CAG) RNA repeats, dose response, biochemical, fluorescence (AID 686959). Conditions: r(CAG) RNA repeat binding.
For `COc1ccc(Cn2c(O)c(/C=N/NC(=O)c3cccnc3)c3ccccc3c2=O)cc1`, the concentration for half-maximal inhibition (IC50) (commonly the point on the concentration scale where inhibition reaches its midpoint) was 3.07 µM (active). Turning to `C=CCOc1c(OC)cc(/C=N/Nc2cccc(C(=O)O)c2)c(Br)c1Br`, the IC50 was 2.28 µM (active). The value for `Cc1cc(N2C(=O)C(O)=C(C(=O)c3cc4ccccc4o3)C2c2cccc(Cl)c2)no1` (stereo not drawn) was 1.19 µM (active); that for `Oc1ccc(/C=N/Nc2ccnc3cc(Cl)ccc23)c(O)c1O` was 2.5 µM (active); that for `COc1ccc2nc(N3C(=O)C(O)=C(C(=O)c4ccco4)C3c3ccc(OC)c(OC)c3)sc2c1` (stereo not drawn) was 2.04 µM (active).

Take `CC1=NN(C(N)=S)C(=O)C1N=Nc1c(Br)cc(Br)cc1Br` (stereo not drawn): the IC50 was 5.73 µM (active).

Turning to `CCc1nnc(NS(=O)(=O)c2ccc(N/C=C/C(=O)c3ccc(C)cc3)cc2)s1`, the half-inhibitory concentration (IC50) was 1.9 µM (active). As for `O=C(O)c1ccc(N2C(=O)CC(SC(=NCc3ccc4c(c3)OCO4)Nc3ccc(F)cc3)C2=O)cc1` (stereo not drawn), the IC50 is 2.89 µM (active).

`Cc1ccc2c(c1)c(N=Nc1cccc(C(=O)O)c1)c(O)n2C`: the IC50 is 5.07 µM (active). As for `CC(C)c1ccc(C2c3[nH]c4ccccc4c3C[C@H]3C(=O)N(c4ccccc4C(=O)N4CCC[C@@H]4C(=O)O)C(=O)N23)cc1` (stereo partly drawn), the IC50 was 2.84 µM (active). Then `CCOC(=O)C1=C(C)NC(SCc2cc(=O)[nH][nH]2)=C(C#N)C1c1cccs1` (stereo not drawn), with 7.4 µM (active); and `CCCOc1ccc(N2C(=O)CC(S/C(N)=N/N=C(\C)c3cccs3)C2=O)cc1` (stereo not drawn), with 7.76 µM (active).

As for `Cc1ccc2nc(N3C(=O)C(O)=C(C(=O)c4ccco4)C3c3ccc(C)o3)sc2c1` (stereo not drawn), the 50% inhibitory concentration (IC50) was 0.624 µM (active).
